# Assay results published in the supplement of paper PMC8728848.
# The full list was thinned out, with the strongest signals kept by preference.
# Tests used:
# Test in all cases: glycan array binding signal (z-score within array); higher = stronger binding
# Conditions in all cases: glycan notation: IUPAC condensed, linker removed
# [1] = target: GlcNAc(b1-3)Gal(b1-4)GlcNAc(b1-3)Gal(b1-4)GlcNAc(b1-2)Man(a1-3)[GlcNAc(b1-3)Gal(b1-4)GlcNAc(b1-3)Gal(b1-4)GlcNAc(b1-2)Man(a1-6)]Man(b1-4)GlcNAc(b1-4)GlcNAc
# Method in brief: (§1)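 Glycan array data were curated from 3228 arrays in the Consortium for Functional Glycomics database and kept only where the protein sequence was available. Glycan names were converted to IUPAC-condensed notation, and columns mapping to the same glycan were averaged. The binding signal is a within-array Z-score, averaged across arrays of the same protein sequence at different concentrations or buffers and across linkers. Negative Z-scores can be read as non-binding.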
# [2] = target: GlcNAc(b1-3)Gal(b1-4)GlcNAc(b1-3)Gal(b1-4)GlcNAc(b1-3)Gal(b1-4)GlcNAc(b1-2)Man(a1-3)[GlcNAc(b1-3)Gal(b1-4)GlcNAc(b1-3)Gal(b1-4)GlcNAc(b1-3)Gal(b1-4)GlcNAc(b1-2)Man(a1-6)]Man(b1-4)GlcNAc(b1-4)[Fuc(a1-6)]GlcNAc
# Method in brief: as §1
# [3] = target: GlcNAc(b1-3)Gal(b1-4)GlcNAc(b1-3)Gal(b1-4)GlcNAc(b1-3)Gal(b1-4)GlcNAc(b1-2)[GlcNAc(b1-3)Gal(b1-4)GlcNAc(b1-3)Gal(b1-4)GlcNAc(b1-3)Gal(b1-4)GlcNAc(b1-6)]Man(a1-6)[GlcNAc(b1-3)Gal(b1-4)GlcNAc(b1-3)Gal(b1-4)GlcNAc(b1-3)Gal(b1-4)GlcNAc(b1-2)Man(a1-3)]Man(b1-4)GlcNAc(b1-4)[Fuc(a1-6)]GlcNAc
# Method in brief: as §1
# [4] = target: GlcNAc(b1-4)GlcNAc(b1-4)GlcNAc(b1-4)GlcNAc(b1-4)GlcNAc(b1-4)GlcNAc
# Method in brief: as §1
# [5] = target: GlcNAc6S(b1-3)Gal(b1-4)GlcNAc
# Method in brief: as §1
# Kdn(a2-3)Gal(b1-4)GlcNAc = target: Kdn(a2-3)Gal(b1-4)GlcNAc
# Method in brief: as §1
# [6] = target: Man(a1-2)Man(a1-6)[Man(a1-3)]Man(a1-6)[Man(a1-2)Man(a1-2)Man(a1-3)]Man
# Method in brief: as §1
# [7] = target: Neu5Ac(a2-3)Gal(b1-3)GlcNAc(b1-2)Man(a1-3)[Neu5Ac(a2-3)Gal(b1-3)GlcNAc(b1-2)Man(a1-6)]Man(b1-4)GlcNAc(b1-4)GlcNAc
# Method in brief: as §1
# [8] = target: Neu5Ac(a2-3)Gal(b1-3)[Fuc(a1-4)]GlcNAc(b1-3)Gal(b1-3)[Fuc(a1-4)]GlcNAc
# Method in brief: as §1
# [9] = target: Neu5Ac(a2-3)Gal(b1-4)GlcNAc(b1-2)[Neu5Ac(a2-3)Gal(b1-4)GlcNAc(b1-6)]Man(a1-6)[Neu5Ac(a2-3)Gal(b1-4)GlcNAc(b1-2)Man(a1-3)][GlcNAc(b1-4)]Man(b1-4)GlcNAc(b1-4)GlcNAc
# Method in brief: as §1
# [10] = target: Neu5Ac(a2-3)Gal(b1-4)GlcNAc(b1-3)Gal(b1-4)GlcNAc(b1-6)[Gal(b1-3)]GalNAc
# Method in brief: as §1
# [11] = target: Neu5Ac(a2-3)[GalNAc(b1-4)]Gal(b1-4)GlcNAc(b1-3)GalNAc
# Method in brief: as §1
# Neu5Ac(a2-6)Gal = target: Neu5Ac(a2-6)Gal
# Method in brief: as §1
# [12] = target: Neu5Ac(a2-6)Gal(b1-3)GlcNAc(b1-3)[Gal(b1-4)GlcNAc(b1-6)]Gal(b1-4)Glc
# Method in brief: as §1
# [13] = target: Neu5Ac(a2-6)Gal(b1-4)GlcNAc
# Method in brief: as §1
# [14] = target: Neu5Ac(a2-6)Gal(b1-4)GlcNAc(b1-2)Man(a1-3)Man(b1-4)GlcNAc(b1-4)GlcNAc
# Method in brief: as §1
# [15] = target: Neu5Ac(a2-6)Gal(b1-4)GlcNAc(b1-2)Man(a1-3)[Neu5Ac(a2-6)Gal(b1-4)GlcNAc(b1-2)Man(a1-6)]Man(b1-4)GlcNAc(b1-4)GlcNAc
# Method in brief: as §1
# [16] = target: Neu5Ac(a2-6)Gal(b1-4)GlcNAc(b1-3)Gal(b1-4)GlcNAc(b1-3)Gal(b1-4)GlcNAc(b1-2)Man(a1-3)[Neu5Ac(a2-6)Gal(b1-4)GlcNAc(b1-3)Gal(b1-4)GlcNAc(b1-3)Gal(b1-4)GlcNAc(b1-2)Man(a1-6)]GalNAc
# Method in brief: as §1
# [17] = target: Neu5Ac(a2-6)Gal(b1-4)GlcNAc(b1-3)GalNAc
# Method in brief: as §1
# [18] = target: Neu5Ac(a2-6)Gal(b1-4)GlcNAc(b1-6)[Gal(b1-3)]GalNAc
# Method in brief: as §1
# Neu5Ac(a2-6)GalNAc = target: Neu5Ac(a2-6)GalNAc
# Method in brief: as §1
# [19] = target: Neu5Ac(a2-6)GlcNAc(b1-4)GlcNAc(b1-4)GlcNAc
# Method in brief: as §1
# Neu5Ac(a2-8)Neu5Ac = target: Neu5Ac(a2-8)Neu5Ac
# Method in brief: as §1
# [20] = target: Neu5Ac(a2-8)Neu5Ac(a2-3)Gal(b1-4)Glc
# Method in brief: as §1
# [21] = target: Neu5Ac(a2-8)Neu5Gc(a2-3)Gal(b1-4)GlcNAc
# Method in brief: as §1
# [22] = target: Neu5Gc(a2-3)Gal(b1-4)GlcNAc(b1-3)Gal(b1-4)GlcNAc(b1-2)Man(a1-3)[Neu5Gc(a2-3)Gal(b1-4)GlcNAc(b1-3)Gal(b1-4)GlcNAc(b1-2)Man(a1-6)]Man(b1-4)GlcNAc(b1-4)GlcNAc
# Method in brief: as §1
# [23] = target: Neu5Gc(a2-8)Neu5Gc(a2-6)Gal(b1-4)GlcNAc
# Method in brief: as §1
binder,measurement,setting,value
"HopZSSI-T (Helicobacter pylori), B5Z6D0 (protein) MGSSHHHHHHSSGLVPRGSHMENLYFQGEDNGFFISAGYQIGEAAQMVKNTGELKKLSDTYENLSNLLTNFNNLNQAVTNASSPSEINAAIDNLKANTQGLTGEKTNSPAYQAVYLALNAAVGLWNVIAYNVQCGPGNSSQQSVTFEGQPGHNSSSINCNLTGYNNGVSGPLSIDNFKQLNQAYQVLQQALKQGVPVLNNTNQKIEVKVTTQTNGQSSKETTTTTTTNDAQTLLQEASKMIDVLTTNCPWVNHNPGQNGGAPWGLIRQECVSGFATEFSAVTSMIKNAQEIVTQAQSLNANQNNQNAPQDFNPYTSADRAFAQNMLNHAQAQAKILELADQMKKDLNTIPSQFITNYLAACRIDGTTPSQGVTNNTWGAGCAYVEETITALNNSLAHFGTQAEQIKQSELLARTILDFRGSLSTLNSTYNSITTTASNTPNSPFLKNLISQSTNPNNPGGLQAVYQVNQSAYSQLLSATQELGHNPFRRIGLISSQT",glycan array binding signal (z-score),[1],1.48
same,glycan array binding signal (z-score),[2],1.5
same,glycan array binding signal (z-score),[3],1.12
same,glycan array binding signal (z-score),[4],-0.476
same,glycan array binding signal (z-score),[5],-0.089
same,glycan array binding signal (z-score),Kdn(a2-3)Gal(b1-4)GlcNAc,0.049
same,glycan array binding signal (z-score),[6],-0.645
same,glycan array binding signal (z-score),[7],-0.396
same,glycan array binding signal (z-score),[8],-0.391
same,glycan array binding signal (z-score),[9],0.342
same,glycan array binding signal (z-score),[10],0.966
same,glycan array binding signal (z-score),[11],0.891
same,glycan array binding signal (z-score),Neu5Ac(a2-6)Gal,0.007
same,glycan array binding signal (z-score),[12],-0.472
same,glycan array binding signal (z-score),[13],-0.343
same,glycan array binding signal (z-score),[14],-0.42
same,glycan array binding signal (z-score),[15],-0.19
same,glycan array binding signal (z-score),[16],0.709
same,glycan array binding signal (z-score),[17],0.356
same,glycan array binding signal (z-score),[18],3.23
same,glycan array binding signal (z-score),Neu5Ac(a2-6)GalNAc,2.01
same,glycan array binding signal (z-score),[19],-0.141
same,glycan array binding signal (z-score),Neu5Ac(a2-8)Neu5Ac,0.598
same,glycan array binding signal (z-score),[20],-0.031
same,glycan array binding signal (z-score),[21],-0.272
same,glycan array binding signal (z-score),[22],1.53
same,glycan array binding signal (z-score),[23],0.181
